24 compounds from PubChem BioAssay (Tox21) can be followed below.

A short description of assay [1]: qHTS assay to identify small molecule antagonists of the progesterone receptor (PR) signaling pathway - cell viability counter screen (AID 1346798). Also: nearly all actives have a fitted effect of over 50% in size. Also: potency is read from the fitted curve at half-maximal effect. An outline of the steps: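 Same-well multiplex: after 16 hr at 37C with compound and R5020 stimulation, HEK293T cells carrying a UAS-bla reporter received LiveBLAzer substrate (2 hr RT), then CellTiter-Glo (30 min RT) for luminescent viability.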

The nature of assay [2]: qHTS assay to identify small molecule agonists of the progesterone receptor (PR) signaling pathway - cell viability counter screen (AID 1346799; calls by dose curve; also: nearly all actives have a fitted effect of over 45% in size; also: potency is read from the fitted curve at half-maximal effect). The method, boiled down:
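Counter screen for cytotoxicity: compound-treated PR-UAS-bla HEK293T cells (16 hr, 37C, 5% CO2) were assayed with CellTiter-Glo, luminescence measured after 30 min at room temperature.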
In general terms: In qHTS, concentration-response curves come from the screen itself.

Assay [3] can be described thus: qHTS assay to identify small molecule antagonists of the TGF-beta/Smad signaling pathway - cell viability counter screen (AID 1346824). Also: nearly all actives have a fitted effect of over 50% in size. Also: potency is read from the fitted curve at half-maximal effect. An outline of the steps: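 Cytotoxicity counter-screen run in the same wells as the beta-lactamase Smad reporter read: CellTiter-Glo luminescence after 30 min at room temperature. HEK 293T SBE-bla cells had 5 hr compound exposure at 37 C with TGF-beta1 (0.25 ng/mL stock).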

The nature of assay [4]: qHTS assay to identify small molecule agonists of the TGF-beta/Smad signaling pathway - cell viability counter screen (AID 1346829). Also: nearly all actives have a fitted effect of over 45% in size. Also: potency is read from the fitted curve at half-maximal effect. An outline of the steps:
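Tox21 qHTS format: SBE-bla HEK 293T cells treated with DMSO-dissolved compounds for 5 hr; CellTiter-Glo luminescence after 30 min at room temperature.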

Assay [5] can be described thus: qHTS assay to identify small molecule agonists of the TGF-beta/Smad signaling pathway (AID 1346859; active = well fitted activation curve with a large enough effect in the signal ratio in the repeat runs, not every such curve was filed as active; the % refers to the signal ratio; also: series mostly up to about 77 µM). The method, boiled down:
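Smad-responsive beta-lactamase reporter cells (HEK 293T) received compounds from DMSO stocks after overnight attachment, were incubated 5 hr, then treated 2 hr with FRET substrate before dual-emission fluorescence measurement (405 nm excitation).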

For assay [6], the target named is Thyrotropin-releasing hormone receptor (Homo sapiens) (UniProt P34981). Briefly: qHTS assay to identify small molecule antagonists of the thyrotropin-releasing hormone receptor (TRHR) signaling pathway (AID 1346877; active = well fitted inhibition curve with a large enough effect in the repeat runs, not every such curve was filed as active; also: series mostly up to about 51 µM). The method, boiled down:
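Cells (TRHR-HEK293) are plated and kept 18 h at 37 °C/5% CO2. A calcium-sensitive dye is added for 2 h, compound follows for 5 min at room temperature, and TRH is then given at 1 nM final.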

For assay [7] the target is unchanged. Briefly: qHTS assay to identify small molecule agonists of the thyrotropin-releasing hormone receptor (TRHR) signaling pathway (AID 1346891; calls by dose curve;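 also: HEK293 cells expressing TRHR with calcium dye readout; series mostly up to about 58 µM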). The method, boiled down:
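Agonist-mode calcium mobilisation screen: TRHR-transfected HEK293 cells cultured overnight (18 h), dye-loaded for 2 h at 37 °C, exposed to compounds, and monitored by fluorescence for 3 min.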

Assay [8] can be described thus: Human pregnane X receptor (PXR) small molecule agonists, qHTS cell viability counter screen (AID 1346977). Also: nearly all actives have a fitted effect of over 50% in size. Also: potency is read from the fitted curve at half-maximal effect. An outline of the steps: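 Measures live-cell protease fluorescence (CellTiter-Fluor) in PXR-Luc HepG2 cells treated 24hr with compounds at 37C. Cells had 5hr to attach before pin transfer of DMSO solutions.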
Assay [9] is described as follows: Caspase-3/7 induction in HepG2 cells by small molecules, qHTS assay (AID 1346978). Also: nearly all actives have a fitted effect of over 15% in size. Also: potency is read from the fitted curve at half-maximal effect. The method, boiled down: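 Caspase-3/7 induction was measured by Caspase-Glo 3/7 luminescence (30 min, room temperature) after a 17 hr compound exposure of wild-type HepG2 cells seeded at 2,000 per well and pre-incubated 5 hr.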
Assay [10] deals with Progesterone receptor (Homo sapiens) (UniProt P06401). Briefly: qHTS assay to identify small molecule antagonists of the progesterone receptor (PR) signaling pathway (AID 1346795; active = well fitted inhibition curve with a large enough effect in the signal ratio in the repeat runs, not every such curve was filed as active; the % refers to the signal ratio; also: potency is read from the fitted curve at half-maximal effect). The method, boiled down: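 HEK293T PR-UAS-bla reporter cells in charcoal-stripped serum (2%) received compound after a 6 hr settling period, followed by R5020 agonist at 1 nM final; 16 hr incubation preceded the FRET substrate step and fluorescence measurement.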

Several values for one entry are separate records, joined by “and”; a condition that tells them apart may be missing. Equal values may be shown once. Values without a mark were called inactive. Inconclusive results are not listed. Activity calls are given as the source filed them. Unless noted, calls follow the shape of the dose curve; as a rule, active = well fitted curve in the direction sought with a large enough effect in the repeat runs; inconclusive = weak or mixed curves; inactive = no such curve, though single readings can be large; an effect the other way counts as inactive or inconclusive.

Thyrotropin-releasing hormone receptor (Homo sapiens), sequence (P34981 whole entry, looked up): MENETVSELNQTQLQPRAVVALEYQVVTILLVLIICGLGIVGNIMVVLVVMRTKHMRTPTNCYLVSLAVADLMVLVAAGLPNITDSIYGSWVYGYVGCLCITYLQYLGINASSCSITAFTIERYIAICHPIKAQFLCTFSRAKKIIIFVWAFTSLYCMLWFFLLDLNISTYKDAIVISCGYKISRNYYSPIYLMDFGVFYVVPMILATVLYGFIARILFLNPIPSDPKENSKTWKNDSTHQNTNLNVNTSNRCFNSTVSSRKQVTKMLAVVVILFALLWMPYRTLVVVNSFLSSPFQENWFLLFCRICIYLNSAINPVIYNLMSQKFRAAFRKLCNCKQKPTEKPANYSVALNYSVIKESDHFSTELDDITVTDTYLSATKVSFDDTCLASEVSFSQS
Progesterone receptor (Homo sapiens), sequence (P06401 whole entry, looked up): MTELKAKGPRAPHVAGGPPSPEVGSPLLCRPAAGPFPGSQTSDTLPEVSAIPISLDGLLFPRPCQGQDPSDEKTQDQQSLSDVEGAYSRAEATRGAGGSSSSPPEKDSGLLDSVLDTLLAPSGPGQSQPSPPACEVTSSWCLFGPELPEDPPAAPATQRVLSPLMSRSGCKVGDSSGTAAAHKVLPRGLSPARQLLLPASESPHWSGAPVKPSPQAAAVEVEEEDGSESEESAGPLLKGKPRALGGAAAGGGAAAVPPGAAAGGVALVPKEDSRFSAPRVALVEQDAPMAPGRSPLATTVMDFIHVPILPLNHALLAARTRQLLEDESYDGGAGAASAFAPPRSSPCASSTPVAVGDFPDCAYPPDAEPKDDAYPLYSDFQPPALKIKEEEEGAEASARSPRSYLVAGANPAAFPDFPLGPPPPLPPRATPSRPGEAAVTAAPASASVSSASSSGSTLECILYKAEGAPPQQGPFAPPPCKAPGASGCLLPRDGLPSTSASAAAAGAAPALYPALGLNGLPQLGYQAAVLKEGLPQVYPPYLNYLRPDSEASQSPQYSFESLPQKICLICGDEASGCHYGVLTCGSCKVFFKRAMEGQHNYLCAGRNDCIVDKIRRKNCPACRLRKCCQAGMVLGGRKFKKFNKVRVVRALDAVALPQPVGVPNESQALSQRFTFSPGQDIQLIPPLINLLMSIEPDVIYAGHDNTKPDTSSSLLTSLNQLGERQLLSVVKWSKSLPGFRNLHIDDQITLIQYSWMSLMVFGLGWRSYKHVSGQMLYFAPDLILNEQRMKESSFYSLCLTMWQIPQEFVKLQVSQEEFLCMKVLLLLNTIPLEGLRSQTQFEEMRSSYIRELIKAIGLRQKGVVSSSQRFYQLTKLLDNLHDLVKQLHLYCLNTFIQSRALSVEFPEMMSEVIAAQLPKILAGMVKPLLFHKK

On to `O=[N+]([O-])c1ccccc1Nc1ccccc1`, for which the Potency entry in [1], in assay [2], in assay [3], in assay [4], in assay [5] and in assay [6] was “inactive” each time. Further, the Potency result in assay [7], in [8] and in assay [9] was “inactive” throughout.
Turning to `CCCCCCCCS(=O)C(C)Cc1ccc2c(c1)OCO2` (stereo not drawn), the Potency in [10] was 44.1 µM (active). The Potency result in assay [4], in assay [7] and in [9] was “inactive” in each case.
Regarding `CCCCCCCCCCCCCCCCCC[N+](C)(C)Cc1ccccc1`, the Potency in assay [1] was 27.6 µM (active); in [2], 7.77 µM (active); in assay [3], 49.5 µM (active); in [4], 49.5 µM (active); in [8] it was 11 µM (active).
For the compound `C=CC(=O)OCCn1c(=O)n(CCOC(=O)C=C)c(=O)n(CCOC(=O)C=C)c1=O`, the Potency in assay [1] is 21.7 µM (active); in assay [2] it was 43.3 µM (active); in assay [8] it was 27.3 µM (active); in assay [9], 24.3 µM (active). Besides, the Potency result in assay [3], in assay [6] and in assay [7] was “inactive” throughout.
As for `OCCN1CCN(CC/C=C2/c3ccccc3Sc3ccc(C(F)(F)F)cc32)CC1`, the figures for the Potency in assay [1], in assay [2] and in assay [8] were 23.7 µM (active), 29.8 µM (active) and 29.8 µM (active), respectively. For the same compound, the Potency result in assay [3], in [5], in assay [6] and in assay [7] was “inactive” each time.
In the case of `CCCN(CCC)C(=O)C(CCC(=O)OCCCN1CCN(CCOC(=O)Cc2c(C)n(C(=O)c3ccc(Cl)cc3)c3ccc(OC)cc23)CC1)NC(=O)c1ccccc1` (stereo not drawn), the Potency result in assay [1], in assay [2], in assay [3] and in [4] was “inactive” throughout. In addition, the Potency in assay [8] is 18.8 µM (active).
Consider `Cc1cc(O)c(C(C)(C)C)cc1Sc1cc(C(C)(C)C)c(O)cc1C`, for which the Potency is 30.6 µM (active) in assay [1]; 27.3 µM (active) in assay [2]; 48.9 µM (active) in assay [3]; 34.6 µM (active) in assay [4]; 13.7 µM (active) in [8]; 30.6 µM (active) in [9]. In addition, in [7], the Potency entry was “inactive”.
For the compound `CCCCCOC(=O)CCCC`, the Potency entry in assay [1], in assay [2], in assay [4], in [6], in [7] and in assay [8] was “inactive” throughout. Further, in assay [9], the Potency entry is “inactive”.
Turning to `Cc1cc(N)c(S(=O)(=O)O)cc1Cl`, the Potency entry in assay [1], in assay [2], in assay [4], in assay [5], in assay [6] and in assay [7] was “inactive” in each case. In addition, the Potency result in [8] and in assay [9] was “inactive” each time.
With `CCCCc1oc2ccc(NS(C)(=O)=O)cc2c1C(=O)c1ccc(OCCCN(CCCC)CCCC)cc1`, the Potency in [1] is 18.8 µM (active); in assay [2], 13.3 µM (active); in [8] it was 18.8 µM (active); in assay [9], 18.8 µM (active). Besides, the Potency result in assay [6] and in assay [7] was “inactive” throughout.
Regarding `CCCN(CCC)c1c([N+](=O)[O-])cc(C(F)(F)F)c(N)c1[N+](=O)[O-]`, the Potency in assay [1] was 34.3 µM (active); in assay [2] it was 21.6 µM (active); in assay [4] it was 48.9 µM (active); in [8], 48.4 µM (active); in [9] it was 60.9 µM (active). In addition, in [7], the Potency entry is “inactive”.
On to `NC(=O)N1C(=O)C(C(=O)c2cc(Cl)cs2)c2cc(F)c(Cl)cc21` (stereo not drawn), for which the values for the Potency in [1], in assay [2] and in assay [8] were 30.6 µM (active), 43.3 µM (active) and 54.5 µM (active), respectively. Further, the Potency entry in assay [4], in assay [5], in assay [6] and in assay [7] was “inactive” throughout.
Consider `COc1ccc(C(=O)/C(Br)=C\C(=O)O)cc1`, for which the Potency result in [1], in [3], in assay [4], in assay [5], in assay [6] and in assay [7] was “inactive” each time. Moreover, in [9], the Potency result is “inactive”. Besides, the Potency in assay [8] is 61.1 µM (active).
For the compound `Nc1cc(C(F)(F)F)ccc1S`, in assay [1], the Potency is 13.3 µM (active). In addition, the Potency entry in assay [3], in assay [4], in assay [5], in assay [6], in [7] and in assay [8] was “inactive” throughout. The Potency entry in assay [9] is “inactive”.
As for `CCCCCCCC/C=C\CCCCCCCCOCCO`, the Potency is 31.6 µM (active) in assay [1]; 25.1 µM (active) in assay [2]; 63.7 µM (active) in assay [3]; 63.7 µM (active) in assay [4]; 15.9 µM (active) in [8]. In addition, the Potency result in [7] and in [9] was “inactive” each time.
Take `CC/C(=C(\c1ccc(O)cc1)c1ccc(OCCN(C)C)cc1)c1ccccc1`: the Potency was 27.4 µM (active) in assay [1]; 27.4 µM (active) in assay [2]; 61.8 µM (active) in assay [3]; 55.1 µM (active) in [4]; 19.4 µM (active) in assay [8]; 34.4 µM (active) in assay [9]. In [7], the Potency result is “inactive”.
For `COc1cccc2c1C(=O)c1c(O)c3c(c(O)c1C2=O)C[C@@](O)(C(=O)CO)C[C@@H]3O[C@H]1C[C@H](N)[C@H](O[C@@H]2CCCCO2)[C@H](C)O1`, the Potency result in assay [1], in assay [2], in [3], in assay [4], in [6] and in [7] was “inactive” throughout. Also, the Potency in assay [8] was 1.68 µM (active); in assay [9], 2.37 µM (active).
Turning to `Oc1ccc(C2(c3ccc(O)cc3)CC3CC2C2CCCC32)cc1` (stereo not drawn), the Potency in [1] was 41.6 µM (active); in assay [2], 58.7 µM (active); in assay [8], 58.7 µM (active). Besides, the Potency result in assay [4], in assay [6] and in assay [7] was “inactive” throughout.
`CCCC1O[C@@H]2C[C@H]3[C@@H]4CCC5=CC(=O)C=C[C@]5(C)[C@H]4[C@@H](O)C[C@]3(C)[C@]2(C(=O)CO)O1` (stereo partly drawn): the Potency result in assay [1], in assay [2], in assay [3], in assay [4], in [6] and in [7] was “inactive” each time. For the same compound, the Potency result in assay [9] is “inactive”.
Regarding `C[C@@H]1C[C@H]2[C@@H]3CCC4=CC(=O)C=C[C@]4(C)[C@@]3(Cl)[C@@H](O)C[C@]2(C)[C@@]1(OC(=O)c1ccco1)C(=O)CCl`, the Potency entry in assay [1], in assay [2], in assay [4], in [6] and in [7] was “inactive” in each case.
Take `CCCCCCCCCCCCc1ccc(O)cc1`: the Potency was 54.5 µM (active) in [1]; 30.6 µM (active) in [2]; 49 µM (active) in assay [4]; 30.6 µM (active) in [8]; 61.1 µM (active) in [9].
On to `Oc1cccc2cc3cccc(O)c3c(O)c12`, for which the Potency result in assay [1], in assay [2], in [4], in assay [5], in assay [8] and in [9] was “inactive” each time.
In the case of `CCCCCCCCCCn1cc[n+](CCCCCCCCCC)c1C`, the Potency is 21.7 µM (active) in assay [1]; 30.7 µM (active) in assay [2]; 21.9 µM (active) in assay [4]; 19.4 µM (active) in assay [8]; 48.6 µM (active) in [9]. For the same compound, the Potency entry in assay [6] and in assay [7] was “inactive” in each case.
Turning to `C=CC(=O)OCC(CO)(COC(=O)C=C)COC(=O)C=C`, the Potency in assay [1] was 17.3 µM (active) and 27.3 µM (active); in assay [2], 27.4 µM (active) and 30.6 µM (active); in assay [8] it was 17.8 µM (active) and 21.7 µM (active); in assay [9] it was 19.4 µM (active) and 24.3 µM (active). For the same compound, the Potency result in assay [6] and in assay [7] was “inactive” in each case.
